Compound activity deposited in PubChem BioAssay by Center for Chemical Genomics, University of Michigan.
Dicer inh = human Dicer pre-microRNA cleavage inhibition; Q9UPY3; cat-ELCCA pre-miR-21 Dicer processing, chemiluminescence; hits give high values; z-score at 25 µM; 47,000 tested, 6% active; AID 1347074; in the data active = z-score above about 3, passing the limit was not always enough;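 also: plate controls were vehicle for no effect and no enzyme for full effect; higher signal means more uncleaved substrate so more Dicer inhibition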
Numbers without * were called inactive. The full list was thinned out, with hits kept by preference.

SMILES | Dicer inh
O=C1C(=O)N(Cc2cccnc2)C(c2ccc(Cl)cc2)/C1=C(\O)c1ccccc1 (centres undefined) | 0.33
O=C(CSc1nnc2ccccn12)c1ccc2c(c1)OCO2 | -0.46
CCCC(=O)c1ccc(NC(C)=O)cc1O | 0.35
Cc1ccc2oc(-c3ccc(N)cc3)nc2c1 | 2.88
COC(=O)C1=C(C(=O)c2ccc(C)cc2)C(c2ccccc2F)n2nnnc2N1 (centres undefined) | 0.83
CN1CCN(CC(=O)N2CCc3ccccc32)CC1 | 1.62
S=C(NNc1ccccc1)Nc1ccccc1Cl | -0.5
Cc1nnc(SCC(=O)Nc2ccc(C(F)(F)F)cc2)n1-c1ccc(OCc2ccccc2)cc1 | -0.3
CCOC(=O)C1=C(C)Nc2ncnn2C1c1ccc(OC)c(O)c1 (centres undefined) | -0.15
CCOc1cc(C2Nc3ccccc3-c3nnc(SC)nc3O2)ccc1O (centres undefined) | 5.03*
CCOC(=O)COc1ccc2c(C)c(Cc3c(Cl)cccc3Cl)c(=O)oc2c1 | 3.32*
Cc1cccc(NCN2C(=O)c3ccccc3C2=O)c1C | 5.1
C/C(=N\Oc1nc(-c2ccccc2)ns1)c1cccs1 | 0.71
C/C(=N\Nc1nc(C(C)(C)C)cs1)c1ccc(Cl)c(Cl)c1 | -1.02
CCSCCOC(=O)C1=C(C)NC2=C(C(=O)CCC2)C1c1ccccc1OCc1ccccc1 (centres undefined) | 5.99*
Cc1nn(-c2cc(C(F)(F)F)ccc2Cl)c(N)c1C(N)=S | -1.04
Cc1cc(-c2nn(C)c(=O)c3ccccc23)cc(C)c1OCC(=O)NNC(=O)Nc1ccc(OC(F)(F)F)cc1 | -0.6
FC(F)(F)c1cc(-c2nccs2)nc2cc(-c3ccccc3)nn12 | 0
CCS(=O)(=O)N1CCN(Cc2c[nH]c3ccccc23)CC1 | 3.45*
COc1ccc(CNCC2(O)CCOC(C)(C)C2)cc1 (centres undefined) | 3.64*
O=C(Nc1sc2c(c1C(=O)Nc1ccccc1)CCCCC2)c1ccco1 | 2.82
CCCC12CN3CC(CCC)(CN(C1)C3c1cc(Br)ccc1O)C2=O (centres undefined) | 2.82
COc1ccc(N=C2SCC(C(C)(C)C)=NN2C)cc1 | -1.07
CN(Cc1ccccc1)C(=O)c1cc2n(n1)C(C(F)(F)F)CC(c1ccccc1)N2 (centres undefined) | 3.02*
CCC(=O)Nc1sc2c(c1C(=O)Nc1ccccc1Cl)CCC2 | 4.21*
SMILES | Dicer inh
O=C1/C(=C/c2ccsc2)CC/C1=C\c1cccs1 | -1.62
CC(C)NC(=O)c1cc2n(n1)C(C(F)(F)F)CC(c1ccc(Br)cc1)N2 (centres undefined) | 1.77
CSc1c(C#N)c(N)nc2sc(C(=O)c3ccc(F)c(F)c3)c(N)c12 | -3.93
CC(C)n1c(Sc2ncc([N+](=O)[O-])s2)nc2cc(C(F)(F)F)ccc21 | 0.13
CCOC(=O)C1=C(C)NC2=C(C(=O)CC(c3cccs3)C2)C1c1ccc(F)cc1 (centres undefined) | -0.12
Cc1cc(C)c(Nc2nnns2)c(C)c1 | -2.25
O=C(CSc1n[nH]c(=O)n1-c1ccc(OCc2ccccc2)cc1)c1ccc(C(F)(F)F)cc1 | -0.82
Cc1cnc(NS(=O)(=O)c2ccc(F)cc2)c(Br)c1 | 0.99
CC1=C(C(=O)Nc2cccc(F)c2)C(c2ccsc2)C2=C(CC(C)(C)CC2=O)N1 (centres undefined) | 3.74*
O=c1[nH]c(-c2cc(Br)cs2)nc2ccc(Cl)cc12 | -1.15
O=[N+]([O-])c1ccc(OCc2ccccc2)cc1/C=C\N1CCCC1 | 3.01*
Clc1ccc(N=Cc2c(-c3ccccc3)nc3n2CCS3)cc1 | 3.87*
CCS(=O)(=O)n1nc(-c2ccccc2)nc1N | 3.33*
CSc1scc(Cl)c1S(=O)(=O)C(C)C | 13.7*
CN1c2ccccc2C(=O)/C(=N\Nc2ccccc2C(F)(F)F)S1(=O)=O | 1.58
Cc1cccc2c1N(CC(C)C)C(=O)C2=O | 1.76
Cc1cn2c3ccccc3n(CCN3CCCC3)c2n1 | 0.49
COc1cccc(C(=O)OCC(=O)c2ccc(Br)cc2)c1 | 5.86*
COC(=O)C(=Cc1ccc(-c2cc(C(F)(F)F)ccc2Cl)o1)C(=O)OC | -0.84
Cc1ccc(C(=O)CC(=O)c2ccc(Cl)cc2)c(O)c1 | 4.37*
FC(F)(F)c1cc(C(F)(F)F)n2nc(-c3ccc(Cl)cc3)cc2n1 | -0.11
N#CCSc1nnc(NC(=O)c2ccccc2)s1 | -0.37
CCOC(=O)c1c(N/N=C/c2cccc(O)c2)n[nH]c1C | -0.07
CCC(=O)Oc1ccc2oc(-c3ccc(OC)cc3)cc(=O)c2c1 | 0.96
CC(C)(C)C(=O)Nc1nnc(-c2ccc(Br)cc2)s1 | 1.28
CCN1C(=O)C2(/C(=C(/O)c3ccc(C)c(F)c3)C(=O)C(=O)N2CCN2CCOCC2)c2ccccc21 (centres undefined) | -1.38
